Consider 14 compounds from PubChem BioAssay.

For orientation: inhibition means the drop in the measured response relative to a control, in per cent.

Assay [1] in a line: inhibitors of TNFa-induced NFkB p65 translocation, primary screen, imaging, HUVEC, MLSMR starter and 10KST1 sets (AID 438;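 active = inhibition above 20% together with a positive visual image hit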;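 also: compound added about 3h40 before a 20 min TNFalpha stimulation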;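 as to inhibition: signal is the nuclear over cytoplasmic p65 intensity ratio per well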). To be noted: HUVEC TNFa-induced p65 nuclear translocation; cell count: measured here: nuclei count (cytotoxicity indicator), at 2.08 µM; inhibition: at 2 µM, stronger effect = higher value, 0% TNFa-plus-vehicle, 100% no-TNFa wells.
Assay [2] is described as follows: inhibitors of mutant huntingtin aggregation, primary screen, imaging, exon1htt(103Q)mCFP cells, high-content imaging (AID 483;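 active = visual image review flags a hit and inhibition of aggregation exceeds 20%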;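 also: compound exposure lasted 3 days before fixation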;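 as to nuclei count: percent of the per-plate median nuclei count of sample wells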). To be noted: exon1htt(103Q)mCFP cell line, aggregate imaging, at 2 µM; inhibition of aggregation: stronger effect = higher value; nuclei count: measured here: cell count, toxicity.
Assay [3] is described as follows: inhibitors of E-selectin induction by TNFa, primary screen, imaging, HUVEC, immunofluorescence, MLSMR starter and 10KST1 sets (AID 487;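 active = visually confirmed hit in the image check and inhibition above 20%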;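 as to inhibition: signal is fraction of cell area covered by stained E-selectin grains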;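 as to nuclei count: 100% = median nuclei count of all wells on the same plate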). To be noted: HUVEC TNFalpha-induced E-selectin immunofluorescence imaging, at 2 µM; inhibition: stronger effect = higher value; nuclei count: measured here: cell number, toxicity.
Assay [4] concerns the target Voltage-gated potassium channel subunit beta-2 (Rattus norvegicus) (UniProt P62483). Description: KvBeta enzyme negative modulators, primary screen, biochemical, NADPH fluorescence (AID 622;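 active = fluorescence slope higher than the sample average by over 3 SD, cut at about -0.22 in these data, passing the limit was not always enough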;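 also: slope of raw intensity against log time taken from 70 to 1610 s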). The note with it: recombinant KvBeta, 4-cyanobenzaldehyde reduction, at 10 µM, stronger effect = higher value.
For assay [5] the target is unchanged. Description: KvBeta positive modulators, primary screen, biochemical, NADPH fluorescence (AID 623;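 active = NADPH fluorescence slope more negative than the mean of all samples by about 3 SD, 99.7% confidence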;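 also: fluorescence intensity change per second fitted from 20 to 320 s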). To be noted: Recombinant KvBeta, NADPH fluorescence decrease slope, 10 min; at 10 µM; stronger effect = lower value.
Assay [6] concerns the target Alpha-2C adrenergic receptor (Homo sapiens) (UniProt P18825). In words: modulators of alpha2C/GIRK thallium flux, primary screen, cell-based, HEK293 alpha2C/GIRK1/2 (AID 624).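 Also: slope of fluorescence ratio to pre-addition baseline per second over 15 to 24 s.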 To be noted: thallium flux BTC fluorescence, at 10 µM, actives lie on both sides.
Assay [7] is described as follows: inhibitors of Sendai virus-induced IRF3 signaling, primary screen, TLR/RLR signaling modifier project, cell-based, Sendai virus stimulus, luciferase, 10K MLSCN set (AID 602276;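 active = inhibition at or above 50% at 10 µM; inactive = inhibition below 50%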;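 also: firefly luciferase from ISG56 promoter only with Renilla not read in this screen; 0% = Sendai virus plus DMSO and 100% = medium plus DMSO without virus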). To be noted: HEK293 RL24 IRF3 luciferase reporter, at 10 µM, stronger effect = higher value. In general terms: In a reporter assay the amount or activity of a reporter protein is the signal.
Assay [8] can be described thus: inhibitors of poly I:C-induced TLR3 signaling, primary screen, cell-based, poly I:C stimulus, luciferase, 10K MLSCN set (AID 602277;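 active = inhibition of the reporter signal at or above 50%; inactive = inhibition below 50%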). The note with it: HEK293-TLR3 RL24 IRF3 luciferase reporter, at 10 µM, stronger effect = higher value.

Activity calls are given as the source filed them.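 The calls were made as follows, unless noted: active = fluorescence slope after compound addition differing from the mean of all screened samples at 99.7% confidence, in either direction; inactive = the rest.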

Voltage-gated potassium channel subunit beta-2 (Rattus norvegicus), sequence (P62483 whole entry, looked up): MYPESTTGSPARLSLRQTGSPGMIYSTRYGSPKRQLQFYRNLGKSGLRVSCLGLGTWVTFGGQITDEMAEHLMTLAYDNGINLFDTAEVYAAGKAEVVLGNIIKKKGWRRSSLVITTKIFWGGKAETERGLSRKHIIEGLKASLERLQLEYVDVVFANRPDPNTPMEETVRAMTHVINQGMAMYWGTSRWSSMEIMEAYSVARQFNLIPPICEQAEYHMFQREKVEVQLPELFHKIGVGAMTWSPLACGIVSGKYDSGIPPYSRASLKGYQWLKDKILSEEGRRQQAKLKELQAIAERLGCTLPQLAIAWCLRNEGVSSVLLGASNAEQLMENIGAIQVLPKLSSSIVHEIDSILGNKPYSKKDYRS
Alpha-2C adrenergic receptor (Homo sapiens), sequence (P18825 whole entry, looked up): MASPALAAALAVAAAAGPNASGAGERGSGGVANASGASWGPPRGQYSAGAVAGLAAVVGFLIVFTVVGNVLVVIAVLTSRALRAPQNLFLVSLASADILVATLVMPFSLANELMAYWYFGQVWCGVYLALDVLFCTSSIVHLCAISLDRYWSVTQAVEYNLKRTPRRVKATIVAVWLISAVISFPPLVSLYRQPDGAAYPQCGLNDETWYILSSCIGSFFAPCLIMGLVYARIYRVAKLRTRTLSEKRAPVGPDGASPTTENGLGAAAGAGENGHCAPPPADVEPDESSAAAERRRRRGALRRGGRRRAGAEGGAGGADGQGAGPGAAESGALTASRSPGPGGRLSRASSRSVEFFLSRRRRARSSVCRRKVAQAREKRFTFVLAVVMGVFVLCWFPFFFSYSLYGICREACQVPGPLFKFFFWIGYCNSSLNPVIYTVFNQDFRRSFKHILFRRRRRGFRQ

`C=C(C)c1cccc(C(C)(C)NC(=O)NCC2CCCO2)c1` (centres undefined): the cell count in assay [1] was 496. Also, the inhibition in assay [1] is 2.3% (inactive); in assay [3], -31.1% (inactive); in assay [7] it was 7.08% (inactive); in assay [8] it was 9.27% (inactive). Besides, in assay [2], the inhibition of aggregation is -23% (inactive). Moreover, the figures for the nuclei count in assay [2] and in assay [3] were 108% and 113%, respectively. For the same compound, the fluorescence slope in assay [4] is -0.362 (inactive). Moreover, the NADPH fluorescence slope in assay [5] was -5.6e-05 (inactive). Moreover, the slope in assay [6] is 0.0056 (inactive).

Turning to `CCCCN(CC)CCCNC(=O)CS(=O)(=O)Cc1nc(-c2cccc(OC)c2)oc1C`, in assay [1], the cell count was 670. Moreover, the inhibition in assay [1] was -15.1% (inactive); in assay [3], -24.9% (inactive); in assay [7] it was 2.85% (inactive); in assay [8], 17.9% (inactive). The inhibition of aggregation in assay [2] was -1% (inactive). Further, the results for the nuclei count in assay [2] and in assay [3] were 100% and 99.7%, respectively. In addition, the fluorescence slope in assay [4] was -0.354 (inactive). In assay [5], the NADPH fluorescence slope is 4e-05 (inactive). For the same compound, the slope in assay [6] was 0.00399 (inactive).

For the compound `Cc1cc(C(F)(F)F)nc(NCc2cccnc2)n1`, the cell count in assay [1] turned out to be 597. Further, the inhibition in assay [1] was -31.3% (inactive); in assay [3] it was -79.3% (inactive); in assay [7] it was -7.81% (inactive); in assay [8], -18.3% (inactive). Moreover, the inhibition of aggregation in assay [2] was -19.1% (inactive). The nuclei count in assay [2] came out at 97.7%; in assay [3] it was 120%. Further, the fluorescence slope in assay [4] was -0.529 (inactive). For the same compound, the NADPH fluorescence slope in assay [5] was 1.9e-05 (inactive). Moreover, the slope in assay [6] is 0.00686 (inactive).

`O=S(=O)(NCC1CCCO1)c1ccc2c(c1)OCCO2` (centres undefined): the cell count in assay [1] stood at 311. The inhibition is -5.5% (inactive) in assay [1], -67.1% (inactive) in assay [3], 6.84% (inactive) in assay [7] and 7.25% (inactive) in assay [8]. For the same compound, the inhibition of aggregation in assay [2] is -1% (inactive). For the same compound, the nuclei count in assay [2] worked out at 122%; in assay [3] it was 120%. Besides, the fluorescence slope in assay [4] was -0.469 (inactive). For the same compound, the NADPH fluorescence slope in assay [5] was -9.9e-06 (inactive). In addition, the slope in assay [6] was 0.00518 (inactive).

With `Cc1cc(NS(=O)(=O)c2ccc(Nc3nc(-c4sc(N)nc4C)cs3)cc2)no1`, in assay [1], the cell count turned out to be 333. The inhibition in assay [1] is 5.5% (inactive); in assay [3], -11.3% (inactive); in assay [7], 6.21% (inactive); in assay [8], 25.1% (inactive). Moreover, in assay [2], the inhibition of aggregation is -10.4% (inactive). Besides, the nuclei count in assay [2] came to 117%; in assay [3], 103%. In assay [4], the fluorescence slope is -0.412 (inactive). Besides, the NADPH fluorescence slope in assay [5] is -7.5e-05 (inactive). In assay [6], the slope was 0.00495 (inactive).

Turning to `CCn1c2ccccc2c2cc(N)ccc21`, in assay [1], the cell count came to 705. Also, the inhibition in assay [1] is -34.5% (inactive); in assay [3] it was -37.7% (inactive); in assay [7], 8.66% (inactive); in assay [8] it was 15.3% (inactive). For the same compound, the inhibition of aggregation in assay [2] was 17.8% (inactive). In addition, the nuclei count in assay [2] worked out at 91.5%; in assay [3] it was 107%. In addition, in assay [4], the fluorescence slope is -0.458 (inactive). Further, in assay [5], the NADPH fluorescence slope is 5.8e-06 (inactive). Besides, the slope in assay [6] is 0.00355 (inactive).

With `Cc1cc(C)nc(/N=C2\NC(=O)CC(C(=O)O)N2c2ccc(Cl)cc2)n1` (centres undefined), the cell count in assay [1] came out at 639. Moreover, the inhibition was -9.7% (inactive) in assay [1], -44.1% (inactive) in assay [3], 11.6% (inactive) in assay [7] and 34.3% (inactive) in assay [8]. In addition, the inhibition of aggregation in assay [2] was 0.5% (inactive). Moreover, the nuclei count came out at 101% in assay [2] and 107% in assay [3]. Moreover, the fluorescence slope in assay [4] is -0.552 (inactive). In assay [5], the NADPH fluorescence slope was -2.8e-05 (inactive). Further, in assay [6], the slope was 0.00735 (inactive).

With `CN(C)c1oc(-c2ccccc2Cl)nc1C#N`, in assay [1], the cell count was 302. The inhibition was 4.3% (inactive) in assay [1], 6% (inactive) in assay [3], 6.71% (inactive) in assay [7] and -0.158% (inactive) in assay [8]. In addition, the inhibition of aggregation in assay [2] is -4.3% (inactive). Moreover, the nuclei count in assay [2] worked out at 90.7%; in assay [3], 109%. Besides, the fluorescence slope in assay [4] is -0.433 (inactive). Further, in assay [5], the NADPH fluorescence slope was -0.000102 (inactive). Also, the slope in assay [6] is 0.00458 (inactive).

Turning to `Cc1noc(C)c1CSc1nc2ccccc2s1`, the cell count in assay [1] amounted to 588. Further, the inhibition in assay [1] is -2.3% (inactive); in assay [3], -4.7% (inactive); in assay [7], 4.37% (inactive); in assay [8], -21.8% (inactive). Moreover, in assay [2], the inhibition of aggregation was -7.7% (inactive). Also, the nuclei count in assay [2] was determined as 113%; in assay [3] it was 102%. The fluorescence slope in assay [4] was -0.515 (inactive). Also, in assay [5], the NADPH fluorescence slope was 2.9e-05 (inactive). The slope in assay [6] was 0.00595 (inactive).

In the case of `CC(C)OC(=O)c1ccc(NC(=O)C2C3CC4OC(=O)C2C4C3)cc1` (centres undefined), in assay [1], the cell count came out at 324. Also, the inhibition was -10.5% (inactive) in assay [1], -115% (inactive) in assay [3], -44.9% (inactive) in assay [7] and -88.7% (inactive) in assay [8]. Also, the inhibition of aggregation in assay [2] was -9.4% (inactive). Besides, the nuclei count in assay [2] was 103%; in assay [3], 151%. Further, in assay [4], the fluorescence slope was -0.327 (inactive). For the same compound, in assay [5], the NADPH fluorescence slope is -6e-05 (inactive). Moreover, the slope in assay [6] was 0.00657 (inactive).

For the compound `CCOC(=O)c1[nH]c(CSc2nnc(-c3ccc(OC)cc3)o2)c(C(=O)OCC)c1C`, the cell count in assay [1] turned out to be 609. Further, the inhibition in assay [1] was 1.4% (inactive); in assay [3] it was -39.2% (inactive); in assay [7], 7.64% (inactive); in assay [8] it was 24.1% (inactive). For the same compound, the inhibition of aggregation in assay [2] was -12.6% (inactive). Also, the nuclei count turned out to be 124% in assay [2] and 119% in assay [3]. In addition, the fluorescence slope in assay [4] is -0.304 (inactive). In addition, the NADPH fluorescence slope in assay [5] is -5.8e-05 (inactive). Also, the slope in assay [6] is 0.00625 (inactive).

Regarding `O=C(NCCCCNC(=O)c1c(F)c(F)c(F)c(F)c1F)c1c(F)c(F)c(F)c(F)c1F`, in assay [1], the cell count stood at 778. Moreover, the inhibition in assay [1] is 1% (inactive); in assay [3] it was -48.4% (inactive); in assay [7], 12.8% (inactive); in assay [8] it was 20% (inactive). Moreover, in assay [2], the inhibition of aggregation is 10.7% (inactive). In addition, the nuclei count in assay [2] amounted to 104%; in assay [3], 110%. For the same compound, the fluorescence slope in assay [4] is -0.308 (inactive). The NADPH fluorescence slope in assay [5] is 3.6e-05 (inactive). In addition, in assay [6], the slope is 0.00647 (inactive).

Turning to `O=S(=O)(NCc1ccc(Cl)cc1)c1cnc[nH]1`, the cell count in assay [1] came out at 468. For the same compound, the inhibition in assay [1] is 5% (inactive); in assay [3] it was -182% (inactive); in assay [7], -8.39% (inactive); in assay [8], -18.3% (inactive). In addition, the inhibition of aggregation in assay [2] was -5.7% (inactive). Further, the nuclei count was determined as 96.7% in assay [2] and 129% in assay [3]. Further, in assay [4], the fluorescence slope was -0.538 (inactive). For the same compound, the NADPH fluorescence slope in assay [5] is -2e-05 (inactive). The slope in assay [6] was 0.00614 (inactive).

For `COc1cccc(N2CCN(Cc3cccnc3)CC2)c1`, the cell count in assay [1] was 621. Also, the inhibition in assay [1] was -1% (inactive); in assay [3] it was 15.6% (inactive); in assay [7], 6.56% (inactive); in assay [8], 11.4% (inactive). Further, the inhibition of aggregation in assay [2] was -21.4% (inactive). For the same compound, the nuclei count turned out to be 96.6% in assay [2] and 87.2% in assay [3]. In assay [4], the fluorescence slope is -0.364 (inactive). In assay [5], the NADPH fluorescence slope is -6e-05 (inactive). For the same compound, the slope in assay [6] is 0.00629 (inactive).
